# Compound activity from PubChem.
# Pf growth 48h – P. falciparum growth inhibition at 48 hours (one generation); P. falciparum luciferase growth in erythrocytes, 48 h; Potency, µM (highest dose often 28.7 µM), inactives show at the top dose activity change, negative = inhibition, most hits filed as inhibitors; 310,000 tested, 5.9% active; AID 504832; also: % is scaled to controls: 0 for no effect and ±100 for the full control effect
#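 In quantitative HTS format, infected erythrocytes bearing luciferase-reporter parasites were treated for a single generation at 37 C. Luminescence after adding detection reagent served as the growth measure.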
# VACV Venus inh – inhibitors of vaccinia virus (Venus reporter) | Potency, µM (doses to about 36.5 µM), for inactives: top-dose activity change, negative = inhibition, actives largely listed as inhibitors | Vaccinia virus Venus reporter expression, fluorescence | 330,000 tested, 0.46% active; calls by dose curve; tested in A549 cells; also: % is scaled to controls: 0 for no effect and ±100 for the full control effect; nearly all actives have a fitted effect of over 30% in size
# Pf growth 96h – inhibits malaria parasite growth, 96 h; P. falciparum luciferase reporter growth, 96 h; Potency, µM (series often up to 28.7 µM), for the others: at the top dose activity change, negative = inhibition, usual class: inhibitors; 320,000 tested, 6.9% active; AID 504834; also: % is scaled to controls: 0 for no effect and ±100 for the full control effect
#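 Cell-based qHTS: luciferase-tagged P. falciparum in erythrocytes (2% hematocrit, 0.05% parasitemia final) incubated with compounds for 96 hours, 37 C, 5% CO2; luciferase detection reagent then added and luminescence measured.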
# HCV inh – HCV inhibition | Huh7.5.1 HCVcc-Cre infection, luciferase reporter, 44 h | Potency, µM (highest dose often 41.8 µM), for inactives: top-dose activity change, negative = inhibition, usual class: inhibitors | 340,000 tested, 3.4% active | AID 651820; also: % is scaled to controls: 0 for no effect and ±100 for the full control effect
#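 Compounds are dispensed onto cells plated 4 h earlier at 1,000 per well, with HCVcc-Cre virus (about 0.5 moi) added next. Following 44 h of culture, luminescent signal is measured for 15 sec after 15 min with substrate at room temperature.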
# NS1 inh – blocks influenza NS1 protein function. Potency, µM (highest dose often 46.1 µM), for the others: at the highest dose activity, positive = more growth. 270,000 tested, 0.4% active. AID 2326; calls by dose curve; also: actives are rising curves; nearly all actives have a fitted effect of over 50% in size
#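 In this qHTS, NS1 from influenza A is expressed in budding yeast, where it slows growth. Cells are switched from glucose to 2% galactose medium (pH 6.0, -URA), treated with compound, and growth recovery is read at OD600.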
# VACV mCherry inh – inhibitors of vaccinia virus infection (mCherry reporter signal); Potency, µM (top dose mostly 36.5 µM), for inactives: at the highest dose activity change, negative = inhibition, actives largely listed as inhibitors; Vaccinia virus mCherry reporter infection, fluorescence; 310,000 tested, 0.63% active; calls by dose curve; tested in A549 cells; also: % is scaled to controls: 0 for no effect and ±100 for the full control effect; nearly all actives have a fitted effect of over 35% in size
# Active calls of the source: *; i = inactive; ? = inconclusive; / = no result given; [ ] = another dose, or the depositor's remark. An excerpt weighted towards active compounds, which were near 11% of everything screened. Unless noted, calls follow the shape of the dose curve; as a rule, active = well fitted inhibition curve with a large enough effect; inconclusive = small, poorly fitted or top-dose-only effect, or another doubt; inactive = no such curve, though single readings can be large or run the other way. Potency is read from the fitted curve at half-maximal effect.
SMILES,Pf growth 48h,VACV Venus inh,Pf growth 96h,HCV inh,NS1 inh,VACV mCherry inh
CC(C)C(=O)N1CCCC1(C)C(=O)Nc1ccccc1 (stereo not drawn),/,3.9%,/,/,/,13.8%
COc1ccc(CCNC(=O)c2cc(S(=O)(=O)N(C)C)ccc2N2CCCC2)cc1,-15.4%,-16.4%,-1.5%,13.0%,0.7%,-6.6%
C=CCn1c(SCc2ccccc2Cl)nnc1-c1sc2nc(C)cc(C)c2c1N,11.7µM*,/,?,?,4.0%,/
COC(=O)N1c2ccccc2CCc2ccccc21,7.38µM*,-8.7%,36.0%,?,2.0%,-1.2%
Cc1ccc(CNC(=O)CN(Cc2ccccc2)S(C)(=O)=O)cc1,-8.5%,-12.1%,-19.6%,18.3%,-1.0%,-16.3%
Cc1cccc(CCNC(=O)C2CCCN(c3ncnc4c3nc3n4CCCCC3)C2)c1 (stereo not drawn),?,-20.0%,11.7µM*,?,-13.2%,-13.8%
COc1ccc(N(CC(=O)NC2CC3CCC2C3)S(=O)(=O)c2ccc(C)c([N+](=O)[O-])c2)cc1 (stereo not drawn),?,3.4%,7.9%,2.82µM*,4.8%,?
COc1ccccc1C1CC(c2ccc(Br)cc2)=NN1C(=O)c1cccnc1 (stereo not drawn),4.15µM*,?,1.85µM*,?,-4.7%,-21.6%
Cc1occc1-c1nnc(SCC(=O)N2CCN(c3ccccc3F)CC2)n1C,-13.6%,/,3.7µM*,-9.9%[0.335 µM],0.5%,/
COc1ccc(Cn2c(CCC(=O)Nc3ccc(CC#N)cc3)nc3cccnc32)cc1,?,/,3.7µM*,0.9%,10.9%,/
O=C(O)c1[nH]c2ccc(Cl)cc2c1CC(=O)N1CCN(c2ccccc2)CC1,-5.1%,29.9%,/,-1.3%,?,-12.2%
COc1ccccc1-c1cc2nc(NCCc3ccc(S(N)(=O)=O)cc3)ccn2n1,/,-7.7%,/,/,/,i
O=C1C(=O)c2ccccc2C(O)=C1CCCCl,0.828µM*,/,1.85µM*,?,-46.6%,/
Cc1ccc(C)c(N(CC(=O)Nc2ccccc2C(=O)NCc2ccco2)S(=O)(=O)c2ccccc2)c1,11.7µM*,-27.9%,155.1%,?,?,-26.8%
Cc1cccc(OCC(=O)N2CCN(C(=O)c3ccco3)CC2)c1,-6.6%,/,-10.4%,2.2%,-0.1%,/
Cc1cc(C)c2c(N)c(C(=O)c3ccc(Cl)cc3Cl)sc2n1,13.1µM*,-15.3%,35.0%,9.1%,24.3%,-13.5%
O=C(CCc1ccncc1)N1CCCC(Nc2ccc(F)cc2)C1 (stereo not drawn),-0.5%,-10.7%,0.7%,3.1%,17.5%,-14.1%
Cc1ccc(C(=O)N2CCCC(c3nc4c(nnn4Cc4ccccc4)c(=O)[nH]3)C2)cc1 (stereo not drawn),10.4µM*,/,/,17.4%,5.5%,/
O=C(NC1C2CC3CC(C2)CC1C3)C1CC1 (stereo not drawn),7.38µM*,/,27.4%,14.3%,-1.6%,/
O=C1CC(N2CCN(c3ccc(F)cc3)CC2)C(=O)N1Cc1cccs1 (stereo not drawn),?,-14.9%,/,-4.2%,-30.8%,/
COc1ccc(S(=O)(=O)N2CCC(C(=O)N3CCOCC3)CC2)cc1,28.1%,-9.5%,/,9.7%,-14.7%,/
O=C(NCc1ccccc1)c1ccc2c(c1)CCN2S(=O)(=O)c1ccccc1,/,-13.3%,/,/,/,-16.1%
CC1(OC(=O)C2CCCC2)C(=O)C=C2C=C(c3ccsc3)N(Cc3ccccc3)C=C2C1=O (stereo not drawn),11.7µM*,-28.2%,?,2.8%,7.5%,?
O=C(CSc1ccccc1)NN1C(=O)c2ccccc2C1=O,1.3%,-8.8%,9.28µM*,-4.1%,10.5%,-5.7%
O=C(Cc1csc(NC(=O)Nc2cccc(Cl)c2)n1)NC1CCCC1,?,-28.4%,28.5%,?,/,-27.1%
SMILES,Pf growth 48h,VACV Venus inh,Pf growth 96h,HCV inh,NS1 inh,VACV mCherry inh
Cc1ccccc1NC(=O)N1CCN(c2ncccn2)CC1,15.5%,/,2.33µM*,4.7%,/,/
COc1ccccc1-c1cc(-c2cc(Cl)ccc2O)n[nH]1,1.6%,/,-0.5%,-3.7%,-0.2%,/
Fc1ccc2[nH]c3c(NCCN4CCOCC4)ncnc3c2c1,3.29µM*,/,4.15µM*,?,-9.6%,/
NC(=O)[C@@H]1[C@@H]2C(=O)N(c3ccc(F)cc3)C(=O)[C@@H]2[C@H]2C=Cc3ccccc3N21,?,33.3%,?,-18.3%,9.2%,1.8%
CN(C)CCNC(=O)C(=O)c1c(-c2ccccc2)cc2ccccn12,-3.0%,-8.8%,-3.8%,4.3%,/,-9.4%
CCCn1nc(C(=O)NNC(=O)c2cc(S(=O)(=O)NC)ccc2Br)c2ccccc2c1=O,3.2%,-11.4%,-2.1%,-12.5%,/,i
COc1cc(N/N=C/c2ccc(N(C)C)cc2)ncn1,69.4%,-10.4%,?,4.4%,0.4%,-6.9%
CCN(CC)CC(=O)N1c2ccccc2Sc2ccccc21,-16.5%,/,-12.2%,14.9%,2.7%,/
C[C@H](CO)N1C[C@H](C)[C@@H](CN(C)C(=O)Nc2ccccc2)Oc2c(NS(=O)(=O)c3cn(C)cn3)cccc2C1=O,/,-20.7%,/,22.7%,/,i
COc1cc(/C=C2/SC(=Nc3ccc(O)cc3)NC2=O)cc(OC)c1O,3.7µM*,107.4%,1.85µM*,?,11.8%,i
NC(C(=O)O)C1CC(Cl)=NO1 (stereo not drawn),?,/,3.29µM*,1.9%[8.37 µM],10.7%,/
FC(F)(F)c1nc2ccccc2[nH]1,56.1%,/,58.9%,6.4%,1.0%,/
CCOC(=O)c1cccc(NC(=O)CCc2nc(-c3ccc(C)cc3)no2)c1,11.7µM*,-21.9%,1.04µM*,?,-9.8%,/
COc1ccc(S(=O)(=O)N2c3cc(C)ccc3OCC2C(C)(C)C)cc1 (stereo not drawn),?,?,?,?,-34.8%,?
CCC(=O)Nc1nnc(SCC(=O)NCC2CCCO2)s1 (stereo not drawn),/,-20.9%,/,3.55µM*,/,-17.1%
O=C(Nc1ccc2oc(-c3ccccc3Cl)nc2c1)c1cncc(Br)c1,126.3%,/,-6.2%,17.8µM*,-9.8%,/
O=C(NNC(=O)C12CC3CC(CC(C3)C1)C2)c1cccc([N+](=O)[O-])c1,13.5%,-5.2%,12.5%,-1.6%,-5.4%,i
CCOC(=O)N1CCN(Cc2nc3cc(NC(=O)c4cccs4)ccc3n2C)CC1,?,-17.8%,0.0%,?,-33.6%,-25.5%
O=C(C[n+]1cc(-c2ccc(F)cc2)n2c1CCC2)N1c2ccccc2Sc2ccccc21,13.1µM*,-2.1%,?,0.5%,6.6%,-14.3%
CCOC(=O)CC1=NN(c2ccccc2)C(=O)C1,-9.8%,-9.3%,36.2%[5.75 µM],2.7%,8.0%,-4.3%
COc1ccccc1C(=O)ON=C1c2ccccc2-c2ccccc21,3.5%,-19.4%,1.65µM*,?,-18.3%,?
COCCNCCCCOc1ccc(Br)cc1C,-22.2%,-7.6%,?,10µM*,-13.4%,-13.8%
CCCCOP(=O)(OCCCC)C1(NS(=O)(=O)c2ccccc2)C=CC(=O)c2ccccc21 (stereo not drawn),10.4µM*,-8.8%,?,-11.8%,-11.5%,/
Cn1c2c(c3ccccc31)CC/C2=N\O,17.0%,?,/,?,-40.6%,?
